PAX8 reporter: inhibitors of PAX8-driven TPO luciferase reporter, primary screen, RMG-I cells, single concentration; SteadyGlo, 24 h; inhibition, % at 12.6 µM; hit rate 1.2% among 360,000; AID 652154, 2013;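 active = mean replicate inhibition at least 60% with every replicate also reaching 60%; inconclusive = only one of the two criteria is met; inactive = mean below 60% and not all replicates reaching 60%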;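 also: luciferase light reporting Pax8 driven TPO promoter activity; plate controls were median of neutral control wells for no effect and mitoxantrone controls for full effect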
EWS-Fli inh: EWS/Fli-driven NR0B1 reporter inhibitors, primary screen, A673 cells, NR0B1 luciferase, luminescence, MLPCN library; viability-normalised; inhibition, % at 12.6 µM; hit rate 0.67% among 350,000; AID 651661, 2012;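 active = mean inhibition of at least 50% after viability correction, with every replicate also passing that limit; inconclusive = mean reaches 50% but only one of two replicates passes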;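 also: firefly luciferase signal divided by Alamar Blue viability fluorescence both relative to DMSO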
HIF-2a inh: HIF-2a reporter inhibitors, primary screen, luminescence, 786-0 RCC cells; 786-0 RCC cells HIF-2a reporter, luciferase luminescence, overnight; inhibition, % at 18.8 µM; hit rate 0.72% among 360,000; AID 624352, 2012;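 active = inhibition of the luminescence signal of 40% or more relative to plate controls, in a single-dose primary screen at 18.75 µM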
CF NFkB block: inhibitors of PAF-induced NF-kB signaling, primary screen, cell-based, GFP fluorescence, uHTS | KKLEB NF-kB-GFP reporter, GFP fluorescence overnight | inhibition, % at 5 µM | hit rate 0.86% among 360,000;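 active = at least 50% inhibition at 5 µM, scaled per plate between neutral and stimulator controls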;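 also: PAF is a Pseudomonas aeruginosa culture filtrate used as stimulus; plate controls were PAF-stimulated DMSO wells for no effect and unstimulated DMSO wells for full effect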
KKLEB tox: cytotoxicity in KKLEB CF airway cells, primary screen, cytotoxicity control for CF NF-kB inhibitor project, cell-based, uHTS, fluorescence assay plates. KKLEB CF airway cells viability, ATPlite luminescence, overnight; active compounds read low; cells stimulated with P. aeruginosa culture filtrate. activity change (cytotoxicity), % at 5 µM. hit rate 0.36% among 360,000. AID 602141, 2011;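 active = corrected activity change at or below -50% at 5 µM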
Numbers without * were called inactive; ? = inconclusive; . = no result shown. Shown are actives, neighbours in structure and some others; about 2.1% of the full set was active somewhere.

SMILES	PAX8 reporter	EWS-Fli inh	HIF-2a inh	CF NFkB block	KKLEB tox
CCOC(=O)[C@]12Cc3cc(Cl)ccc3[C@H]1N(Cc1ccccc1)C(=O)c1cc(OC)ccc12	34	24	37	.	.
CC(=O)O[C@@H]1/C=C/[C@](C)(O)C[C@@H](C)C/C=C/[C@H]2[C@@H]3O[C@]3(C)[C@@H](C)[C@H]3[C@H](Cc4ccccc4)NC(=O)[C@@]312	.	.	-43	55*	-53*
C[C@H]1CCC/C=C/[C@@H]2C[C@H](O)C[C@H]2[C@@H](O)/C=C/C(=O)O1	119*	73*	39	64*	-47
COC(=O)[C@@H]1[C@@H](CO)[C@@H]2Cn3c(ccc(-c4ccccc4F)c3=O)[C@H]1N2C(C)=O	6	-7	.	.	.
CN(C)c1ccc(-[n+]2c(-c3ccccc3)cc(-c3ccccc3)cc2-c2ccccc2)cc1	88*	53*	35	49	-45
COc1ccc(C2=CC(c3ccc(OC)c(OC)c3)c3c(c4ccccc4oc3=O)O2)cc1OC (stereo unspecified)	12	58*	21	2	4
CCOC(=O)[C@]12Cc3cc(C)ccc3[C@H]1N(C)C(=O)c1ccccc12	-10	2	19	.	.
C=C(C)[C@@]12OC3(c4ccccc4)O[C@@H]1C1[C@@H]4O[C@]4(CO)[C@@H](O)[C@]4(O)C(=O)C(C)=C[C@H]4[C@@]1(O3)[C@H](C)[C@H]2OC(=O)/C=C/C=C/c1ccccc1 (stereo partly specified)	.	.	-7	54*	-53*
COC(=O)[C@@H]1[C@@H](CO)[C@@H]2Cn3c(ccc(-c4cccc(F)c4)c3=O)[C@H]1N2Cc1cccnc1	12	-32	.	.	.
O=C(Cc1cccnc1)N1CCCCN2[C@@H](CO)[C@H](c3ccc(/C=C/c4ccccc4)cc3)[C@@H]2C1	-27	-7	.	.	.
O=C(Cc1ccccn1)N1CCCCN2[C@H](CO)[C@@H](c3ccc(Br)cc3)[C@@H]2C1	-26	-8	.	.	.
COC(=O)[C@H]1[C@H](CO)[C@H]2Cn3c(ccc(-c4cccc(F)c4)c3=O)[C@@H]1N2C(=O)CC1CC1	.	-10	.	.	.
CC1(C)CC[C@]2(C)CC[C@]3(C)C4C[C@@H]5OO[C@@]6(O5)C(CCCC6(C)C)[C@]4(C)CC[C@@]3(C)C2C1 (stereo partly specified)	.	.	7	56*	-2
Cc1ccc(-c2cc(-c3ccc(C)cc3)[n+](-c3ccccc3)c(-c3ccc(C)cc3)c2)cc1	.	.	57*	32	-40
Cc1ccc(-c2cc(-c3ccccc3)cc(-c3ccccc3)[n+]2-c2ccccc2)cc1	95*	61*	0	7	-18
CCOC(=O)c1ccccc1C(=O)OCC	-13	-12	3	1	5
Cc1cc(-c2ccccc2)cc(C)[n+]1Cc1ccccc1	32	15	7	-11	-1
CCCNC(=O)[C@@H]1[C@@H](CO)[C@@H]2Cn3c(cccc3=O)[C@H]1N2CCC	-1	3	.	.	.
CCC(=O)N1[C@@H]2c3ccc(-c4ccc(F)cc4)c(=O)n3C[C@H]1[C@H](CO)[C@H]2C(=O)OC	-3	-2	.	.	.
COC(=O)[C@H]1[C@H](CO)[C@H]2Cn3c(ccc(C4=CCCCC4)c3=O)[C@@H]1N2C(=O)NC(C)C	-5	3	.	.	.
C[C@@H]1O[C@@H](O[C@H]2C[C@@H](O)[C@]3(CO)[C@H]4[C@H](O)C[C@]5(C)[C@@H](C6=CC(=O)OC6)CC[C@]5(O)[C@@H]4CC[C@]3(O)C2)[C@H](O)[C@H](O)[C@H]1O	.	.	88*	91*	18
CCOC(=O)[C@]12Cc3cc(Cl)ccc3[C@H]1N(C)C(=O)c1ccccc12	14	-2	18	.	.
CCOC(=O)c1cccc(-[n+]2c(-c3ccccc3)cc(-c3ccccc3)cc2-c2ccccc2)c1	89*	17	-9	3	-5
O=[N+]([O-])c1ccc(C[n+]2c(-c3ccccc3)cc(-c3ccccc3)cc2-c2ccccc2)cc1	79*	2	11	3	1

High-throughput results deposited in PubChem BioAssay by several laboratories.
